Compound activity: PubChem, National Center for Advancing Translational Sciences (NCATS)
In the library only some 6.1% were active in any assay of this set; here they are far more common.
D1 ag: Allosteric Agonists of the Human D1 Dopamine Receptor: qHTS | HEK293 T-REx D1 cells, calcium flux, agonist mode | 360,000 tested, 1% active | D(1A) dopamine receptor (Homo sapiens), P21728 | activation, % at 2 µM; in the data active = activation above about 30%; also: 0% is about no effect
Target sequence (P21728 whole entry, looked up): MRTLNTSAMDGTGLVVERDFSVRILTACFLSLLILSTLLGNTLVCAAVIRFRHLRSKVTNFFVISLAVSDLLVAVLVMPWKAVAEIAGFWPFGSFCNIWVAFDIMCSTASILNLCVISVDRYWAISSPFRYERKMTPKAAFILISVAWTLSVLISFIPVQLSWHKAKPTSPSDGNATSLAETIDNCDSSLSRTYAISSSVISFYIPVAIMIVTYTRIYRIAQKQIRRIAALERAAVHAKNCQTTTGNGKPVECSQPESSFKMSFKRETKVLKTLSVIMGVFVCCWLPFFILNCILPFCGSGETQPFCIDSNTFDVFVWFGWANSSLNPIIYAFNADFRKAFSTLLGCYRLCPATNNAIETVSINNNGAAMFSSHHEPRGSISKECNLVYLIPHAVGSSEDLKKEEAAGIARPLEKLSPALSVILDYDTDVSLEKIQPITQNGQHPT
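Agonism was scored from calcium flux recorded over 180 s (1 read/s) after pintool compound addition, following a 10-cycle baseline. Cells were inducible force-coupled HEK293 TREx D1, plated overnight at 30 C and loaded with no-wash calcium dye.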
DRD3 antagonist: qHTS of D3 Dopamine Receptor Antagonist: qHTS | max response, negative = inhibition, % | 360,000 tested, 2.5% active | D3R cells, DiscoveRx beta-arrestin luminescence, antagonist mode; hits give low values | D(3) dopamine receptor (Homo sapiens), P35462; in the data active = max response below about -50%; also: % is scaled to controls: 0 for no effect and ±100 for the full control effect
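Cells expressing the human receptor were seeded at 1500 cells/well, incubated overnight at 37 degrees C in 5% CO2, then exposed to library compounds with dopamine controls for 90 minutes at 37 degrees C before luminescent detection.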
D1 potentiator: Potentiators of Human D1 Dopamine Receptor: qHTS | D(1A) dopamine receptor (Homo sapiens), P21728 | HEK293 TREx D1 cells, calcium flux, dopamine EC20 potentiation | potentiation, % at 10 µM | 360,000 tested, 0.036% active | AID 504651, 2011; in the data active = potentiation above about 30%; also: 0% is about no effect
D1 antagonist: Antagonist of Human D 1 Dopamine Receptor: qHTS; D(1A) dopamine receptor (Homo sapiens), P21728; HEK293 TREx D1 cells, calcium flux, dopamine EC80; hits give low values; activity change, negative = inhibition, % at 10 µM; 360,000 tested, 3.2% active; AID 504652, 2011; in the data active = activity change below about -30%; also: % is scaled to controls: 0 for no effect and ±100 for the full control effect
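After overnight tetracycline induction at 30 C, force-coupled D1 HEK293 cells took up a no-wash calcium dye at room temperature. Compounds were added and monitored 180 s, and the response to EC80 dopamine was then recorded.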
DRD3 agonist: qHTS of D3 Dopamine Receptor Agonist: qHTS; D3R DiscoveRx beta-arrestin cells, luminescence, 90 min; 410,000 tested, 0.58% active; max activation, %; AID 652048, 2013; in the data active = max activation above about 30%; also: 0% is about no effect
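Agonist mode: compounds and dopamine controls were applied to plated cells for 90 min at 37 degrees C after an overnight attachment at 1500 cells/well. Luminescent read-out followed 30 - 60 minutes at room temperature with DiscoveRx detection reagent.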
* marks the source's active call; other numbers are inactive results; u = inconclusive; x = no result given; ! = a repeat was not active.

SMILES	D1 ag	DRD3 antagonist	D1 potentiator	D1 antagonist	DRD3 agonist
c1ccc(COc2ccc(OCCCNC3CCCC3)cc2)cc1	35*	u	1	-26	-10
COc1ccc2c(c1)CCc1c(C(=O)NC3CCCCC3)noc1-2	7	28	-1	0	35*
O=S1(=O)C=C(Sc2nc3ccccc3s2)c2ccccc21	6	-98*	0	-5	-9
CC1CCCN(CCCNC(=O)c2ccc3c(c2)N(Cc2ccccc2F)C(=O)c2ccccc2S3(=O)=O)C1 (stereo unspecified)	11	-112*	-3	3	-26
CN(CCCNC(=O)C1CCC(=O)N1Cc1ccccc1Cl)c1ccccc1 (stereo unspecified)	1	13	1	-10	-21
COC(=O)c1c(C)n(-c2ccc(C)cc2)c2ccc(O)cc12	2	-27	-9	-62*	-18
CCCNC(=O)C1CC(=O)N(c2ccc(OCc3ccc(F)cc3)cc2)C1 (stereo unspecified)	12	3	-8	-36*	9
CCN(CC)CCCNC(=O)c1sc2nc(-c3ccc(F)cc3)cn2c1C	1	-62*	-1	0	-51
CC1=C(c2ccc(C(C)C)cc2)S(=O)(=O)N=C1N1CCC(C(=O)NCc2ccccc2)CC1	2	x	-5	5	8
O=C(Cn1cnc2c(nnn2Cc2ccc(F)cc2)c1=O)OCc1ccccc1	0	11	-3	2	0
CCOc1ccc(-n2c(SCC(=O)Nc3cccc(Cl)c3)nc3c(oc4ccccc43)c2=O)cc1	-1	x	4	-13	-1
CN(N)C(=S)Nc1ccc(F)cc1	1	-13	-2	-4	37*
O=C(c1cc2ccccc2oc1=O)N(Cc1cccs1)CC1CCCO1 (stereo unspecified)	2	-14	-1	-16	-10
CC(=O)/C(N=Nc1ccc(SC(F)F)cc1)=C(\C)O	2	-59*	-2	15	1
CN1CCN(CCCC(=O)c2ccc(F)cc2)CC1	0	-60*	-3	-5	-6
O=C(Nc1c(C(=O)N2CCN(c3ccccc3)CC2)oc2ccccc12)c1ccc(Br)o1	-1	x	0	14	-3
Cc1ccc(Cl)cc1N1CCN(C(=O)c2ccc(C)c(-n3c(C)nc4cccnc43)c2)CC1	69*	x	3	-32*	-7
NNC(=O)c1[nH]c2ccc([N+](=O)[O-])cc2c1-c1ccccc1	1	-14	2	-7	-7
CC(=O)SCC(CC(=O)c1ccc(C)cc1)C(=O)O (stereo unspecified)	x	x	x	x	12
CC1=C(C(=O)OC(C)C)C(c2cccnc2)n2ncnc2N1 (stereo unspecified)	1	9	x	-34*	1
CC(=C(CCOC(=O)C(C)C)SSC(CCOC(=O)C(C)C)=C(C)N(C=O)Cc1cnc(C)nc1N)N(C=O)Cc1cnc(C)nc1N	x	x	x	x	-5
O=C(Cn1nc(Cc2cccnc2)c2ccccc2c1=O)Nc1ccc(F)c(Cl)c1	2	x	3	15	39*
Cc1ccc(NC(=O)Cn2nc(C)c3nn(-c4ccc(Cl)cc4)c(C)c3c2=O)cc1C	-1	x	-2	15	-6
CN(C)CCN1CCN(C(c2ccnc3ccccc23)c2nnnn2-c2ccc3c(c2)OCCO3)CC1 (stereo unspecified)	x	0	x	x	-13
Fc1ccc(/C=N/NC(=S)Nc2ccc(Cl)cc2Cl)cc1	5	3	-2	-2	-14
NC(=O)c1cc[n+](CC2=C(C(=O)[O-])N3C(=O)[C@@H](NC(=O)Cc4cccs4)[C@H]3SC2)cc1	x	x	x	x	7
O=C(CN1C(=O)C2C3C=CC(C4CC34)C2C1=O)NCc1ccco1 (stereo unspecified)	2	-13	6	-6	6
Cc1cc(C)c(NC(=O)CN2C(=O)c3cccnc3Oc3ccc(C)cc32)c(C)c1	-1	x	8	24	-8
CCc1ccc(NC(=O)CN2C(=O)C(c3ccc(F)cc3)=NC2(C)C)cc1	-3	x	7	-5	6
